Nine molecules from PubChem BioAssay (NCI) can be followed below.

About 83,000 compounds went through this panel and 20% of them were active in at least one assay; those are over-represented in the sample as a whole.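 A percent growth of 40 corresponds to 60% growth inhibition; 0 means no net growth; -100 means all cells died. Active threshold: below 10.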 A number with no mark means an inactive call. Activity calls are given as the source filed them.

Among the test systems are NCI-H23 lung; NCI-H226 lung; NCI-H322M lung; HOP-62 NSCLC; HOP-92 NSCLC; NCI-H522 lung; A549/ATCC NSCLC; 786-0 renal; COLO 205 colon; DU-145 prostate; K-562 leukemia; MALME-3M melanoma; MDA-MB-231 breast; RXF 393 renal; SF-268 CNS; SF-295 CNS; SF-539 CNS; UACC-257 melanoma; M14 melanoma.
Holding throughout (experiment): NCI-60 one-dose screen, 48 h (100 = growth as untreated, 0 = no growth, -100 = all killed)
Details in all cases: 10 µM unless noted

Consider `O=C1/C(=C/c2ccc([N+](=O)[O-])cc2)COc2ccc(O)cc21`, for which the growth in the assay with NCI-H23 lung was 96.6%; with NCI-H226 lung, 100%; in the assay with NCI-H322M lung it was 91.9%; in the assay with HOP-62 NSCLC, 104%; with HOP-92 NSCLC, 110%; in the assay with NCI-H522 lung, 62.2%. Moreover, the growth with A549/ATCC NSCLC was 97.1%; in the assay with 786-0 renal, 81.9%; with COLO 205 colon, 92.9%; in the assay with DU-145 prostate, 92.6%; in the assay with K-562 leukemia it was 11.2%; with MALME-3M melanoma, 96.1%. Moreover, the growth was 80.8% in the assay with MDA-MB-231 breast; 98.9% in the assay with RXF 393 renal; 84% in the assay on SF-268 CNS; 98.6% in the assay on SF-295 CNS; 94.5% with SF-539 CNS; 106% with UACC-257 melanoma. In the assay on M14 melanoma, the growth was 88.2%.
With `COc1ccc(/C=C(\C#N)n2nnc3cc(Cl)ccc32)cc1`, the growth in the assay on NCI-H23 lung is 8.62% (active); in the assay on NCI-H226 lung, 12.8%; in the assay on NCI-H322M lung, 6.1% (active); in the assay on HOP-62 NSCLC it was 40.8%; in the assay with HOP-92 NSCLC it was -2.3% (active); in the assay on NCI-H522 lung it was -15.7% (active). Also, the growth is 14.4% in the assay with A549/ATCC NSCLC; -16.7% (active) with 786-0 renal; -13.2% (active) in the assay on COLO 205 colon; -14.9% (active) with DU-145 prostate; 8.41% (active) in the assay with K-562 leukemia; 34.6% with MALME-3M melanoma. Further, the growth is -56.3% (active) in the assay with MDA-MB-231 breast; -55.2% (active) in the assay on RXF 393 renal; 27.6% with SF-268 CNS; -20.9% (active) with SF-295 CNS; -60.5% (active) in the assay on SF-539 CNS; 53% in the assay with UACC-257 melanoma. Further, in the assay with M14 melanoma, the growth is -19.1% (active).
For `Cc1cccc(/C=C/c2c(C(=O)/C=C/c3ccccc3)c(C)nc3ccccc23)c1`, the growth is -57.9% (active) in the assay with NCI-H23 lung; -16.5% (active) in the assay with NCI-H226 lung; 9.28% (active) in the assay with NCI-H322M lung; -48.1% (active) in the assay on HOP-62 NSCLC; -1.2% (active) with HOP-92 NSCLC; -58.7% (active) in the assay with NCI-H522 lung. The growth is -34.8% (active) in the assay on A549/ATCC NSCLC; -55.5% (active) in the assay with 786-0 renal; -61.8% (active) in the assay on COLO 205 colon; -62% (active) in the assay with DU-145 prostate; 3.77% (active) in the assay with K-562 leukemia; -79.3% (active) in the assay with MALME-3M melanoma. Besides, the growth with MDA-MB-231 breast is -14.1% (active); in the assay with RXF 393 renal, -83% (active); with SF-268 CNS, 37.7%; in the assay with SF-295 CNS it was -18.8% (active); with SF-539 CNS, -84.9% (active); with UACC-257 melanoma it was -31.1% (active). Further, the growth in the assay on M14 melanoma is -12.8% (active).
Consider `CCOC(=O)C1=C(c2ccccc2)N=C2SC=C(c3ccc(Cl)cc3)N2C1c1ccc(Br)cc1` (centres undefined), for which the growth in the assay on NCI-H23 lung was 69.8%; in the assay on NCI-H226 lung, 76.6%; in the assay on NCI-H322M lung, 90.9%; in the assay on HOP-62 NSCLC it was 90.7%; with NCI-H522 lung, 69.3%; with A549/ATCC NSCLC, 84.5%. Moreover, the growth with 786-0 renal was 80.6%; in the assay with COLO 205 colon, 83.1%; in the assay on DU-145 prostate it was 90.3%; in the assay on K-562 leukemia, 84.1%; in the assay with MALME-3M melanoma, 87.4%; in the assay on MDA-MB-231 breast, 68.5%. Moreover, the growth with RXF 393 renal is 68.6%; in the assay on SF-268 CNS, 77%; with SF-295 CNS it was 88.7%; in the assay with SF-539 CNS, 94.9%; in the assay on UACC-257 melanoma it was 79%; with M14 melanoma, 83.7%.
Turning to `COc1ccc(/C=C(\C#N)n2nnc3cc(F)c(F)cc32)cc1`, the growth with NCI-H23 lung is 74.7%; with NCI-H226 lung, 101%; in the assay with NCI-H322M lung it was 72.6%; in the assay with HOP-62 NSCLC, 49.6%; in the assay on HOP-92 NSCLC, 72.3%; with NCI-H522 lung, 12.7%. The growth with A549/ATCC NSCLC was 51.7%; with 786-0 renal, 60.8%; in the assay with COLO 205 colon it was 38.2%; in the assay on DU-145 prostate, 47.6%; in the assay on K-562 leukemia it was 8.72% (active); in the assay with MALME-3M melanoma, 45.6%. For the same molecule, the growth in the assay with MDA-MB-231 breast was 64.9%; in the assay with RXF 393 renal, 85.8%; in the assay with SF-268 CNS it was 68.6%; with SF-295 CNS it was 72.3%; with SF-539 CNS, 44.5%; with UACC-257 melanoma, 81.9%. Moreover, the growth in the assay with M14 melanoma is 6.43% (active).
As for `CNc1nnc2n(-c3ccccc3)c(=O)c3cnn(-c4ccccc4)c3n12`, the growth in the assay on NCI-H23 lung is 95.8%; in the assay on NCI-H226 lung it was 93.6%; in the assay on NCI-H322M lung, 100%; in the assay on HOP-62 NSCLC it was 64.7%; in the assay on HOP-92 NSCLC it was 78.3%; in the assay on NCI-H522 lung, 41.8%. For the same molecule, the growth in the assay with A549/ATCC NSCLC is 64.4%; in the assay on 786-0 renal it was 74.7%; in the assay with COLO 205 colon, 84.7%; in the assay with DU-145 prostate it was 102%; with K-562 leukemia it was 85.7%; in the assay with MALME-3M melanoma it was 131%. The growth with MDA-MB-231 breast was 103%; in the assay on RXF 393 renal, 98.2%; in the assay with SF-268 CNS, 96.1%; in the assay on SF-295 CNS, 78.8%; in the assay on SF-539 CNS, 83.5%; in the assay with UACC-257 melanoma, 95.7%.
As to `C=C1C(=O)O[C@H]2[C@H]1CC/C(Cn1cc(-c3ccccc3)nn1)=C\CC[C@@]1(C)O[C@@H]21`, the growth was -23.6% (active) with NCI-H23 lung; -25.8% (active) in the assay on NCI-H226 lung; 89.2% in the assay with NCI-H322M lung; 79.3% in the assay with HOP-62 NSCLC; -69.9% (active) in the assay with HOP-92 NSCLC; -62% (active) in the assay on NCI-H522 lung. Further, the growth in the assay on A549/ATCC NSCLC was 33.8%; in the assay with 786-0 renal it was -78% (active); in the assay with COLO 205 colon, -65.3% (active); in the assay with DU-145 prostate, -61.8% (active); in the assay with K-562 leukemia, -3.88% (active); in the assay with MALME-3M melanoma, -46.2% (active). Moreover, the growth was -13% (active) in the assay on MDA-MB-231 breast; -74.1% (active) in the assay on RXF 393 renal; 61.2% in the assay with SF-268 CNS; 75% in the assay with SF-295 CNS; -34.2% (active) in the assay with SF-539 CNS; -46.5% (active) in the assay on UACC-257 melanoma. The growth in the assay with M14 melanoma is -59% (active).
As to `CS(=O)(=O)Nc1cc(-c2ccc3ncnc(Nc4ccc5c(cnn5Cc5cccc(F)c5)c4)c3c2)cnc1Cl`, the growth is 10.4% in the assay with NCI-H23 lung; 20.8% in the assay with NCI-H226 lung; -5.63% (active) in the assay with NCI-H322M lung; 9.82% (active) in the assay with HOP-62 NSCLC; -20.1% (active) in the assay with HOP-92 NSCLC; -11% (active) in the assay with NCI-H522 lung. Besides, the growth in the assay on A549/ATCC NSCLC is 23.6%; in the assay with 786-0 renal it was 13.3%; with COLO 205 colon it was -20.2% (active); in the assay on DU-145 prostate it was 16.2%; in the assay on K-562 leukemia, 19.4%; in the assay on MALME-3M melanoma, -36.1% (active). In addition, the growth with MDA-MB-231 breast was 1.43% (active); with RXF 393 renal, -25.7% (active); in the assay on SF-268 CNS it was 1.24% (active); with SF-295 CNS, 6.42% (active); with SF-539 CNS it was -16.6% (active); in the assay on UACC-257 melanoma, 20.2%. Besides, the growth with M14 melanoma is 1.49% (active).
Regarding `CC/C(=C(/c1ccc(Cl)cc1)c1ccc(OCCN(C)C)cc1)c1ccc(Cl)cc1`, the growth was 73.5% with NCI-H23 lung; 87.5% with NCI-H226 lung; 83.6% in the assay on NCI-H322M lung; 78.5% in the assay on HOP-62 NSCLC; 83.7% in the assay on HOP-92 NSCLC; 70.3% in the assay on NCI-H522 lung. Moreover, the growth in the assay on A549/ATCC NSCLC is 61.2%; in the assay on 786-0 renal, 66.3%; with COLO 205 colon, -16.1% (active); in the assay on DU-145 prostate it was 77.7%; in the assay on K-562 leukemia, 16%; with MALME-3M melanoma, 73.9%. The growth in the assay with MDA-MB-231 breast is 83.3%; in the assay on RXF 393 renal, 68.5%; in the assay with SF-268 CNS, 77.4%; in the assay with SF-295 CNS it was 69.7%; in the assay on SF-539 CNS, 86.2%; with UACC-257 melanoma, 72.2%. The growth with M14 melanoma is 88.1%.
